Among the data in PubChem BioAssay (NCI) are growth values, retold here.

Test systems include SK-MEL-2 melanoma; EKVX NSCLC; SN12C renal; TK-10 renal; ACHN renal; CAKI-1 renal; A498 renal; MOLT-4 leukemia; SR leukemia; RPMI-8226 leukemia; OVCAR-8 ovarian; OVCAR-5 ovarian; OVCAR-4 ovarian; SK-OV-3 ovarian; IGROV1 ovarian; OVCAR-3 ovarian; HS 578T breast; NCI/ADR-RES ovarian; UO-31 renal; CCRF-CEM leukemia.
What all share (test): NCI-60 one-dose screen, 48 h (100 = growth as untreated, 0 = no growth, -100 = all killed)
Details in all cases: 10 µM unless noted

The panel holds about 83,000 compounds, 20% with a hit somewhere; the sample as a whole holds those more often.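 Growth was measured after 48 h exposure to one concentration of compound in 96-well plates. Values under 10 count as active.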 Unmarked numbers belong to inactive results. Active and inactive are the calls of the source.

For `CCCCNC(=O)c1cc(NCc2cc(O)ccc2O)ccc1O`, the growth is 93.6% with SK-MEL-2 melanoma; 95% with EKVX NSCLC; 89.7% in the test on SN12C renal; 101% in the test on TK-10 renal; 89.4% in the test on ACHN renal; 87.3% in the test on CAKI-1 renal. The growth in the test with A498 renal was 88.9%; in the test on MOLT-4 leukemia it was 61.5%; in the test with SR leukemia, 41.1%; in the test on RPMI-8226 leukemia, 19.3%; with OVCAR-8 ovarian it was 87.6%; in the test on OVCAR-5 ovarian it was 107%. Further, the growth in the test with OVCAR-4 ovarian was 90.8%; with SK-OV-3 ovarian, 85.8%; in the test on IGROV1 ovarian it was 98.4%; with OVCAR-3 ovarian, 54.2%; in the test with HS 578T breast it was 88%; in the test on NCI/ADR-RES ovarian, 95%.

`C[C@@H]1C(=O)N(C[C@H](Cc2ccccc2)NC(=O)OCc2ccccc2)[C@]1(Cc1ccccc1)C(=O)OC(C)(C)C`: the growth in the test on SK-MEL-2 melanoma is 76.8%; in the test with EKVX NSCLC, 60.3%; in the test on UO-31 renal it was 46.5%; in the test with TK-10 renal it was 67.2%; with ACHN renal, 75.2%; in the test on CAKI-1 renal, 51.4%. Also, the growth in the test with A498 renal is 54%; with CCRF-CEM leukemia it was 72.2%; in the test on MOLT-4 leukemia, 34%; with SR leukemia it was 64.4%; in the test on RPMI-8226 leukemia it was 41.3%; in the test with OVCAR-8 ovarian, 66.9%. Besides, the growth in the test with OVCAR-5 ovarian was 91.5%; with OVCAR-4 ovarian, 52.4%; in the test with SK-OV-3 ovarian, 70.2%; with IGROV1 ovarian, 69.7%; with OVCAR-3 ovarian it was 70.3%; with HS 578T breast, 79.4%. The growth in the test on NCI/ADR-RES ovarian was 63%.

For `N#Cc1cnn2c(-c3ccc(Cl)cc3)nc(NC3CC3)nc12`, the growth with SK-MEL-2 melanoma was 99.8%; in the test on EKVX NSCLC, 75.9%; in the test with SN12C renal, 98.9%; in the test with TK-10 renal, 94.2%; in the test on ACHN renal, 96.8%; in the test with A498 renal, 84.5%. Besides, the growth with CCRF-CEM leukemia was 95.7%; in the test on MOLT-4 leukemia it was 80.1%; in the test on OVCAR-8 ovarian, 102%; in the test with OVCAR-5 ovarian it was 93.9%; in the test on OVCAR-4 ovarian it was 87.2%; in the test with SK-OV-3 ovarian, 107%. For the same molecule, the growth is 89.4% in the test with IGROV1 ovarian, 101% in the test with OVCAR-3 ovarian, 101% with HS 578T breast and 98.8% in the test on NCI/ADR-RES ovarian.

Turning to `Nc1ccc(S(=O)(=O)Nc2ccsc2-c2nc(-c3ccccc3)no2)cc1`, the growth is 32.3% in the test on SK-MEL-2 melanoma; 73% with EKVX NSCLC; 84.8% in the test with SN12C renal; 66.1% with TK-10 renal; 87.8% in the test with ACHN renal; 53.8% with CAKI-1 renal. The growth with A498 renal was 61.2%; in the test with CCRF-CEM leukemia it was 53.2%; in the test with RPMI-8226 leukemia, 65.8%; in the test on OVCAR-8 ovarian it was 59.7%; in the test with OVCAR-5 ovarian, 87.5%; in the test on OVCAR-4 ovarian it was 81.9%. The growth with SK-OV-3 ovarian is 62.3%; in the test on IGROV1 ovarian, 64.7%; in the test with OVCAR-3 ovarian, 36.8%; with HS 578T breast, 56.4%; with NCI/ADR-RES ovarian, 54.6%.

Take `Cc1nc2ccccc2c(/C=C/c2ccc(Cl)cc2)c1C(=O)/C=C/c1ccc(Cl)cc1`: the growth in the test with SK-MEL-2 melanoma was -13.6% (active); in the test with EKVX NSCLC, -11.9% (active); in the test on UO-31 renal, -86.2% (active); with TK-10 renal, -6.59% (active); in the test with ACHN renal, -90.3% (active); with CAKI-1 renal, -33.8% (active). Also, the growth in the test with A498 renal was -75.5% (active); in the test with CCRF-CEM leukemia it was 7.4% (active); in the test on MOLT-4 leukemia it was 5.06% (active); in the test with RPMI-8226 leukemia, -17.4% (active); in the test with OVCAR-8 ovarian, 5.4% (active); in the test with OVCAR-5 ovarian, -45.6% (active). Moreover, the growth with OVCAR-4 ovarian is 0.984% (active); with SK-OV-3 ovarian, 28.4%; in the test on IGROV1 ovarian it was -51.8% (active); with OVCAR-3 ovarian, -70.6% (active); with HS 578T breast it was -4.76% (active); with NCI/ADR-RES ovarian, -15.4% (active).

Regarding `NS(=O)(=O)Oc1ccc(-c2sc3cc(O)ccc3c2C(=O)c2ccc(OCCN3CCCCC3)cc2)cc1`, the growth is 84% in the test with SK-MEL-2 melanoma; 72.3% in the test with EKVX NSCLC; 69.1% in the test with SN12C renal; 72.4% in the test on TK-10 renal; 60.9% in the test on ACHN renal; 25.9% with CCRF-CEM leukemia. In addition, the growth in the test with MOLT-4 leukemia is 11%; in the test on SR leukemia, 4.91% (active); in the test on OVCAR-8 ovarian, 63.9%; in the test with OVCAR-5 ovarian, 87.2%; in the test with OVCAR-4 ovarian it was 58.4%; with IGROV1 ovarian, 75.6%. Besides, the growth in the test with OVCAR-3 ovarian was 62.6%; in the test with HS 578T breast it was 37.8%; in the test with NCI/ADR-RES ovarian, 80.4%.

Consider `N#Cc1c(N)nc2c(nnn2-c2cccc(C(F)(F)F)c2)c1N`, for which the growth is 91.2% with SK-MEL-2 melanoma; 29.1% in the test on EKVX NSCLC; 87.7% in the test with SN12C renal; 90.2% in the test with TK-10 renal; 87.7% in the test on ACHN renal; 77.2% with CAKI-1 renal. For the same molecule, the growth with A498 renal is 97.7%; in the test on CCRF-CEM leukemia, 87.9%; in the test on MOLT-4 leukemia, 75.8%; with SR leukemia it was 83.1%; in the test with RPMI-8226 leukemia, 82.4%; in the test on OVCAR-8 ovarian, 89.3%. Further, the growth is 102% in the test on OVCAR-5 ovarian; 87.5% in the test on OVCAR-4 ovarian; 84.9% in the test on SK-OV-3 ovarian; 81.1% in the test with IGROV1 ovarian; 97.9% in the test with OVCAR-3 ovarian; 46.2% with HS 578T breast. The growth with NCI/ADR-RES ovarian is 95.8%.

Take `CN(C)CCCCNc1ccc(NCCCCN(C)C)c2c1C(=O)c1c(O)ccc(O)c1C2=O`: the growth with SK-MEL-2 melanoma was 98.2%; in the test on EKVX NSCLC, -76.2% (active); in the test with SN12C renal it was 64.2%; with TK-10 renal, -93.6% (active); in the test on ACHN renal, -89.2% (active); in the test on A498 renal, 92.4%. Further, the growth in the test on CCRF-CEM leukemia is -28.5% (active); with RPMI-8226 leukemia it was 53.6%; in the test on OVCAR-8 ovarian, -73.1% (active); with OVCAR-5 ovarian it was -86% (active); in the test on SK-OV-3 ovarian, 85.6%; in the test on IGROV1 ovarian it was -84.5% (active). Also, the growth in the test with OVCAR-3 ovarian is 100%; in the test with HS 578T breast, 92%; in the test on NCI/ADR-RES ovarian it was -68.8% (active).

For `Cc1cc(C(c2ccccc2)c2ccccc2)ccc1NS(=O)(=O)c1ccccc1`, the growth in the test with SK-MEL-2 melanoma is 104%; in the test on EKVX NSCLC, 83.5%; in the test with SN12C renal, 95.3%; in the test with TK-10 renal, 123%; in the test with ACHN renal it was 106%; with CAKI-1 renal it was 89.3%. Besides, the growth in the test on A498 renal was 102%; in the test on CCRF-CEM leukemia it was 82.4%; in the test with MOLT-4 leukemia it was 59.7%; with SR leukemia it was 74.7%; in the test on RPMI-8226 leukemia, 71%; in the test on OVCAR-8 ovarian it was 101%. Moreover, the growth with OVCAR-5 ovarian is 114%; in the test on OVCAR-4 ovarian, 98.5%; with SK-OV-3 ovarian, 109%; in the test with IGROV1 ovarian, 123%; with OVCAR-3 ovarian it was 108%; with HS 578T breast it was 89.8%. The growth in the test with NCI/ADR-RES ovarian is 82.8%.
